Results: the OligoGym collection

molecular target: COG2; assay: pooled miR-30 sensor sort-seq; sequence = guide strand; conditions: shRNA
Also: reference of the scale not given here.

Sequence	sensor-assay potency score (higher = more potent)
ATCGACATCGAAATCTTCCTTC	0.744
TCATCTGACCAACACCTCCTAA	-1.05
TTAATCTCTTTACACTAGCCTG	-1.22
TTCCACTTCTTATTGAAGCTGT	0.407
TAATCTCTTTACACTAGCCTGT	-0.36
TTTCTCATGAAATGCATCGGGA	-0.465
TTGTTTGAGCTTATCCTTGTGT	0.0501
TTTAATACATCTGACACGGTTT	-0.235

molecular target: COL16A1; assay: as above; conditions: shRNA

Sequence	sensor-assay potency score (higher = more potent)
TTGAAACAGATACCACGTCTTC	-0.641
ATGCAGGACACAAAGTCGCCAT	-0.876
ATTTTAATGATCTCTTGTCTGA	-0.577
TTGAAGGCCAGGCAATCCGGGG	-1.21
TTGAACTCCTGGTAGACCGGGT	0.285
TTTAATGATCTCTTGTCTGATG	-0.368
TTGCGGATCTTCTTGATGGCAG	-0.676
TTTCTTCAGCAGTAGTGTCAGC	-0.871
ATCTCTTGTCTGATGAACCTCT	-0.329
TTCCAATTTGAGTCCTTCCTGC	0.311
TTGACTTCCAGGGATATCTGTG	-0.154
TGTAGTAAGCCATTCTCTCATC	-0.613
TTAATGATCTCTTGTCTGATGA	-0.576
TAGACCTTGCCTTCAGACTGTG	0.244
TGAACCTCTTGATTTCATCATA	-1.14
TGGTTTGCCACAGTCACCCTTA	-0.19
TTCTCTGCCAATCTGACCAGGG	-0.174
TCTTGTCTGATGAACCTCTTGA	0.162
TCGAACACAGTCATTGCCCCGT	-0.664
TTGTCTGATGAACCTCTTGATT	-1.11
TTTTAATGATCTCTTGTCTGAT	-0.328
TTGGTAAGGATCCCAGTTCTGC	-0.831
AAGTGTGACATTGCTGTCCCGG	-0.502
